# A selection: hits, their analogues and other compounds. The true share with any hit is near 2.8%.
# TNF necrop inh = blocks TNF-alpha induced death of Jurkat FADD-/- cells; activation (protection from cell death), % at 10 µM; AID 463075; Jurkat FADD-/- TNF necroptosis rescue, ATP luminescence, 24 h; 0 = TNF only, 100 = no-TNF cells; 0.068% of 220,000 active;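 active = activation, meaning protection from cell death, of at least 50% relative to plate controls; inactive = activation below 50%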;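 note: necroptosis triggered by 40 ng/mL TNF-alpha added together with compound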
# m-calpain inh = blocks pig calpain II enzyme activity | purified calpain II, fluorogenic peptide substrate, 30 min | inhibition, % at 16 µM | 0.37% of 220,000 active;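 active = inhibition above about 50%, limit read from the data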
# Mcl1-Noxa inh = disrupts binding of human Mcl-1 to Noxa peptide; TR-FRET Mcl-1/Noxa peptide binding, 2 h; inhibition, % at 21.7 µM; 1.5% of 220,000 active;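 active = compounds that cut the protein-peptide binding signal by more than 50% relative to plate controls in a single-dose test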;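 note: His-tagged Mcl-1 with rhodamine Noxa BH3 peptide and terbium anti-His antibody; 0% = Mcl-1 plus Noxa peptide wells and 100% = peptide-only wells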
# Target sequence (Q07820 whole entry, looked up): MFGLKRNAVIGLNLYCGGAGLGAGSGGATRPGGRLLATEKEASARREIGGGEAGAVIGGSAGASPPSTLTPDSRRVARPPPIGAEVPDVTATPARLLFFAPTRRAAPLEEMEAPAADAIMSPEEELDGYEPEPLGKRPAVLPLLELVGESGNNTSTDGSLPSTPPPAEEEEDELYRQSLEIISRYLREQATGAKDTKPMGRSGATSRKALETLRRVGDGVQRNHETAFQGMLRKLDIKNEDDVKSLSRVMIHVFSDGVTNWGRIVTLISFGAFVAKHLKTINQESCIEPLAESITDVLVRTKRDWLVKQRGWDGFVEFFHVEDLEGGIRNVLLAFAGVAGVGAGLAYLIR
# Mcl1 Bid PPI = Mcl-1/Bid interaction inhibition; TR-FRET Mcl-1/Bid-Dy647 peptide binding, 1536-well; inhibition, % at 21.7 µM; 0.97% of 220,000 active; AID 1021;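 active = compounds that cut the binding signal by more than half at the single screening dose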;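 note: His-tagged Mcl-1 with europium anti-His antibody binding Bid BH3 peptide; 0% = Mcl-1 plus peptide wells and 100% = peptide-only wells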
# zVAD death inh = blocks zVAD induced death of L929 cells | L929 zVAD necroptosis rescue, ATP luminescence, 24 h; with zVAD 60 µM | viability rescue, % at 10 µM | 0.38% of 220,000 active | AID 1377;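 active = activation, scaled between plate controls, above about 75%, limit read from the data; inactive = activation under that limit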;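 note: 0% = zVAD with DMSO and 100% = DMSO alone without zVAD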
# Mcl-1 Bim block = disrupts Bim peptide binding to human Mcl-1 | Q07820 | Bead-based flow cytometry, Bim peptide-Mcl-1 binding | inhibition, % at 10 µM | 0.1% of 190,000 active | AID 1009; in the data active = inhibition above about 40%;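 note: 0% = no compound tracer wells and 100% = peptide blocker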
# Numbers without * were called inactive; i = inactive; . = no result shown.
SMILES,TNF necrop inh,m-calpain inh,Mcl1-Noxa inh,Mcl1 Bid PPI,zVAD death inh,Mcl-1 Bim block
COc1ccc(N2CCN(C(=O)CNC(=O)Cn3c(C)cc4ccccc4c3=O)CC2)cc1,-1,-4,18,-24,0,-1
C/C(=N/NC(=O)c1cc(-c2cccc([N+](=O)[O-])c2)n[nH]1)c1ccc(Cl)cc1,1,68*,64*,74*,-1,4
COCCCNC(=O)/C(C#N)=C/c1ccc(OCC(=O)O)c(OC)c1,0,6,100*,32,0,1
COC(=O)c1ccc(C(=O)OC)c(NC(=O)COC(=O)C2CC2C)c1 (centres undefined),-2,-15,-8,8,1,0
CCn1c(O)c(C=NCc2ccccc2)sc1=S,68*,36,-24,-15,-1,.
O=c1c(Cl)c2oc3ccccc3nc-2c2ccccc12,-2,25,62*,48,-2,9
CC(=O)Nc1ccc(C2=NNC(=Nc3ccc(S(=O)(=O)N4CCOCC4)cc3)SC2)cc1,7,-55,80*,-20,3,.
N/C(=N\OC(=O)COc1ccc2ccccc2c1)c1cccnc1,1,-8,3,61*,1,-6
CN(C1=C(NC(=O)c2ccc(Cl)cc2)C(=O)c2ccccc2C1=O)c1ccccc1,-9,16,19,-54,4,-6
CC(=O)C(Cc1ccccc1)NC(=O)CN1CCN(Cc2ccccc2)CC1 (centres undefined),2,-7,11,-52,1,-3
Cc1ccc(NCCC#N)cc1C,0,-22,22,-59,0,-4
CC(=O)/C(N=Nc1ccc(C(=O)O)cc1)=C(\C)O,-1,-9,6,-6,0,.
Cc1ccc(C(=O)N/N=C/c2ccc(-c3ccccc3[N+](=O)[O-])o2)cn1,-4,18,19,-30,1,0
Cc1[nH]n(C(N)=S)c(=O)c1N=Nc1ccc(S(=O)(=O)N2CCCCCC2)cc1,-2,3,-26,-258,0,51*
COc1ccc(Nc2nnc(-c3ccc(N4CCOCC4)c([N+](=O)[O-])c3)c3ccccc23)cc1,-16,-108,21,-5,82*,-1
O=c1cc(-c2ccccc2)oc2cc(OCc3ccccc3)cc(O)c12,0,47,10,-15,2,1
CC(=O)N1c2ccccc2Nc2ccccc21,-2,1,-1,-9,.,-3
CCCCN1C(=O)N(c2nnc(C(C)(C)C)s2)C(O)C1c1ccc(C)cc1 (centres undefined),1,13,-1,-7,0,.
Cc1cccc(NC(=O)Cn2c(=O)oc3ccccc32)c1,4,20,16,-12,2,0
O=C(/C=C/c1ccccc1)c1ccc(NC2=NCCCS2)cc1,-11,-22,84*,12,0,-2
COc1cc2c(cc1OC)C(c1ccccc1F)OC(=O)C2 (centres undefined),3,9,10,-8,2,96*
O=C(COC(=O)c1ccc(S(=O)(=O)N2CCCC2)cc1)Nc1ccc(N2CCOCC2)cc1,1,-23,33,-20,3,-2
C=CCn1c(=NC(=O)c2ccco2)sc2cc(C(=O)OCC)ccc21,-1,-28,24,51*,1,-3
COc1ccc(CNC(=O)CSc2n[nH]c(C)c2[N+](=O)[O-])cc1,1,7,4,-9,1,-1
COc1cc(C(c2nnnn2C(C)(C)C)N2CCN(c3nc4ccccc4s3)CC2)ccc1O (centres undefined),1,-93,73*,4,2,10
SMILES,TNF necrop inh,m-calpain inh,Mcl1-Noxa inh,Mcl1 Bid PPI,zVAD death inh,Mcl-1 Bim block
Oc1ccc(/C=N/Nc2ccnc3cc(Cl)ccc23)cc1O,-28,18,95*,-44,25,.
Cc1[nH]c(=O)[nH]c(=O)c1S(=O)(=O)NCCc1ccc(S(N)(=O)=O)cc1,3,-5,58*,-14,2,0
CC(C)Oc1ccc(C2CC(=O)N(Nc3ccc([N+](=O)[O-])cc3[N+](=O)[O-])C2=O)cc1 (centres undefined),5,-5,8,-5,1,.
Cc1c(Cc2ccccc2)c(=O)oc2c(O)c(O)ccc12,-5,-5,88*,-4,1,-2
CCOc1cc(Br)c(Br)c(C=Nc2ccc(NC(C)=O)cc2)c1O,-1,-7,51*,6,2,4
c1coc(C2Nc3cccc4cccc(c34)N2)c1,-13,-61,76*,-21,3,15
